# VDR inh = Inhibitors of the vitamin D receptor (VDR): qHTS; VDR-SRC2-3 peptide fluorescence polarization, 2 h; Potency, µM, for inactives: max response, negative = inhibition, usual class: inhibitors; 0.93% of 400,000 active; Vitamin D3 receptor (Homo sapiens), P11473
# Target sequence (P11473 whole entry, looked up): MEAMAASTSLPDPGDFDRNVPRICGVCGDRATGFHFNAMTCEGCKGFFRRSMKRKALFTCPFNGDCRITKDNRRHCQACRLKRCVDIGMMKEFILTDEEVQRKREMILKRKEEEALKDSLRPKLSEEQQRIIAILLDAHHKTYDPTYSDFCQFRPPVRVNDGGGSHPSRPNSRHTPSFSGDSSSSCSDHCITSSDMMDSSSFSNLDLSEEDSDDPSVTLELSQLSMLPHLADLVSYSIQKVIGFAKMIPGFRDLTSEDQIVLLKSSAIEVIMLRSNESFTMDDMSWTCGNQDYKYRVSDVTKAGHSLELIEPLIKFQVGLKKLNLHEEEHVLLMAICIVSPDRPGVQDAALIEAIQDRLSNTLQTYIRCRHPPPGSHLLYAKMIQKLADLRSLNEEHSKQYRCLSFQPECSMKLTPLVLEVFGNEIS
#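 FP read-out; VDR + SRC2-3 coactivator peptide; 23 nl compound by pintool; 2 h RT incubation; reagents held at 4 deg C, protected from light.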
# IDH1 R132H inh = qHTS for Inhibitors of mutant isocitrate dehydrogenase 1 (IDH1): qHTS | 0.093% of 390,000 active | Isocitrate dehydrogenase [NADP] cytoplasmic (Homo sapiens), O75874 | Potency, µM (top dose mostly 76.6 µM), for the others: top-dose activity change, negative = inhibition, usual class: inhibitors | AID 602179, 2012 | IDH1-R132H enzyme, NADPH consumption, diaphorase/resazurin fluorescence; note: nearly all actives have a fitted effect of over 65% in size
#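 IDH1-R132H (0.5 ug/mL) preincubated 30 min with compound, then NADPH (0.016 mM) and alpha-KG (2 mM) added; 80 min at RT, pH 7.5. Remaining NADPH coupled via diaphorase/resazurin to fluorescence (540/590 nm); concentration-response curves normalized to no-enzyme control.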
# Sfp inh = qHTS Assay for Inhibitors of Bacillus subtilis Sfp phosphopantetheinyl transferase (PPTase) | Biochemical Sfp PPTase activity, qHTS | 4'-phosphopantetheinyl transferase ffp (Bacillus subtilis), Q9F4F7 | Potency, µM, without a hit: largest response in the series, negative = inhibition, most hits filed as inhibitors | 3.5% of 310,000 active;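 note: the enzyme is Sfp with the accession as filed and its product quenches rhodamine fluorescence; 0% = enzyme reaction without inhibitor and -100% = no enzyme wells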
#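 Step 1, compound plus 15 nM Sfp-PPTase, 15 min, room temperature. Step 2, add rhodamine-CoA (5 uM) and BHQ-2-YbbR (12.5 uM). Step 3, read 525/598 nm fluorescence at 0 and 30 min.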
# TrxR1 substrate = qHTS Assay for Substrates of Mammalian Selenoprotein Thioredoxin Reductase 1 (TrxR1): qHTS; Thioredoxin reductase 1, cytoplasmic (Rattus norvegicus), O89049; purified TrxR1 substrate turnover, NADPH consumption readout; Potency, µM (series often up to 114 µM), inactives show top-dose activity change, negative = substrate turnover; 0.01% of 390,000 active; AID 588456, 2011; note: nearly all actives have a fitted effect of over 50% in size
#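 Rat TrxR1, dispensed at 90 nM, was prereduced with 400 uM NADPH (final) for 5 min at ~22 deg C, then incubated with compound 15 min before 400 uM selenite. A first-read NADPH fluorescence drop versus no-compound background flagged substrates.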
# rTrxR1 inhibitor = qHTS Assay for Inhibitors of Mammalian Selenoprotein Thioredoxin Reductase 1 (TrxR1): qHTS | Potency, µM (highest dose often 114 µM), for inactives: top-dose activity change, negative = inhibition, hits mostly inhibitors | recombinant rTrxR1, NADPH fluorescence consumption, selenite substrate | 1% of 390,000 active | AID 588453, 2011 | Thioredoxin reductase 1, cytoplasmic (Rattus norvegicus), O89049; note: nearly all actives have a fitted effect of over 65% in size
#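 Rat TrxR1 (90 nM in the dispensed reagent) was pre-reduced with 400 uM NADPH for 5 min at room temperature, then incubated with compound for 15 min. After 400 uM selenite was added, NADPH fluorescence (Ex 340/Em 450 nm) was followed for 8 min.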
# PLK1 PBD block = qHTS for Inhibitors of PLK1-PDB (polo-like kinase 1 - polo-box domain): Primary Screen; Plk1 PBD binding of FITC phosphopeptide, fluorescence polarization; Potency, µM, for the others: max response, negative = inhibition, most hits filed as inhibitors; 2.8% of 360,000 active; AID 720504, 2013; note: series mostly up to about 57 µM; nearly all actives have a fitted effect of over 65% in size
# The depositor's hits bear a star; ? = inconclusive; / = not tested or not shown; ! = not confirmed by another sample; [ ] = another dose, or the depositor's remark. Hits are enriched below; roughly 5.2% of the tested compounds scored in any of these assays. Calls come from the whole dose curve; as a rule, active = well fitted curve in the direction sought with a large enough effect; inconclusive = small, poorly fitted or top-dose-only effect, or another doubt; inactive = no such curve, though single readings can be large; an effect the other way counts as inactive or inconclusive. Unless noted, % is set by controls: 0 for no effect and ±100 for the full control effect; potency is the fitted concentration of half-maximal effect.
SMILES,VDR inh,IDH1 R132H inh,Sfp inh,TrxR1 substrate,rTrxR1 inhibitor,PLK1 PBD block
O=C1NC(=O)C2(Cc3ccccc3N3CCCC32)C(=O)N1Cc1ccccc1 (stereo not given),?,-1%,56µM*,-9%,?,-22%
Cc1cc(/C=C/c2cccc3sc(C)[n+](CCCCI)c23)ccc1N(CCCl)CCCl,/,/,/,-9%,16µM*,/
CCOC(=O)[C@]12Cc3cc(C)ccc3[C@H]1N(C(C)C)C(=O)c1ccccc12,/,/,/,/,/,11µM*
CC(C)C1C(=O)N2CCCC2[C@]2(O)O[C@@](NC(=O)[C@@H]3C=C4c5cccc6[nH]cc(c56)C[C@H]4N(C)C3)(C(C)C)C(=O)N12 (stereo not given in full),/,/,-16%,/,/,/
CC(C)=CCCC1(C)C=Cc2c(O)c3c(c(CC=C(C)C)c2O1)OC12C(=CC4CC1C(C)(C)OC2(C/C=C(/C)C(=O)O)C4O)C3=O (stereo not given),2.8µM*,/,50µM*,/,/,/
CCCCC/C=C\C/C=C\C/C=C\C/C=C\CCCC(=O)NCc1ccc(O)c(OC)c1,45µM*,/,9%,/,/,/
Cc1cc(C)cc(N2C(=O)NC(=O)/C(=C\c3cccn3-c3ccc(Cl)cc3)C2=O)c1,-1%,4%,-1%,-10%,?,1.2µM*
N#CC(C#N)=Cc1cccnc1,?,4%,-25%,15%[57.1 µM],14µM*,-17%
CN(C)[C@@H]1C(=O)C(C(N)=O)=C(O)[C@@]2(O)C(=O)C3=C(O)c4c(O)cccc4[C@@](C)(O)C3C[C@@H]12 (stereo not given in full),/,5%,/,-12%,-8%,-15%
COP(=O)(OC)[C@@H](O)C(Cl)(Cl)Cl,-1%,/,20%,/,/,/
CCCC[C@@H](C)[C@@H](OC(=O)C[C@@H](CC(=O)O)C(=O)O)[C@H](C[C@@H](C)CCCCCC[C@@H](O)C[C@H](O)[C@H](C)N)OC(=O)C[C@@H](CC(=O)O)C(=O)O,-17%,/,14%,/,/,/
CCc1sc(N(C(=O)Cc2ccccc2)c2ccc(F)cc2)nc1-c1ccccc1,4%,10%,5%,-9%,-2%,-2%
CC[C@@H](CO)Nc1nc(NCc2ccccc2)c2ncn(C(C)C)c2n1,-9%,/,/,1%[57.1 µM],5%[57.1 µM],/
O=c1c2cc(N3CCOCC3)ccc2[nH]c(=S)n1Cc1ccc(Cl)cc1,0%,-2%,16µM*,9%,8%,-2%
C/C(=C(/CCOC(=O)C(C)C)SS/C(CCOC(=O)C(C)C)=C(\C)N(C=O)Cc1cnc(C)nc1N)N(C=O)Cc1cnc(C)nc1N,16µM*,/,-17%,/,/,/
CCn1c(O)c(/C=N/N2CCOCC2)c(=O)n(CC)c1=S,3%,-10%,-6%,-19%,-30%,-20%
NC(=O)CI,79µM*,/,/,3%[57.1 µM],1%[57.1 µM],/
C[C@H]1CO1,-2%,/,4%,/,/,/
CC1(C)S[C@H]2[C@@H](N)C(=O)N2[C@H]1C(=O)O,0%,/,56µM*,/,/,/
CCOC(=O)N1CCN(/[N+]([O-])=N/Oc2ccc([N+](=O)[O-])cc2[N+](=O)[O-])C(C)C1 (stereo not given),-15%,/,?,-1%,-12%,/
NC(=O)C1CCN(/C=C2\C(=O)NC(=O)N(Cc3ccco3)C2=O)CC1,0%,3%,?,3%,-3%,?
CN1[C@@H]2CC[C@H]1CC(OC(=O)N1Cc3ccccc3NC1=O)C2 (stereo not given in full),/,/,6%,/,/,/
CC(=O)NCC(N)C(=O)c1ccc(C)cc1 (stereo not given),/,/,/,3%,11%,/
CC(=O)N1C[C@H](O)C[C@H]1C(=O)O,-11%,-10%,/,-4%,16%,?
COc1cc(/C=C2/SC(=S)N(Cc3ccccc3)C2=O)ccc1OCC(=O)O,89µM*,-9%,-25%,-3%,4%,?
SMILES,VDR inh,IDH1 R132H inh,Sfp inh,TrxR1 substrate,rTrxR1 inhibitor,PLK1 PBD block
CCOC(=O)[C@]1(C#N)[C@@H]2C=CC(C(N)=O)=CN2[C@@H](C(N)=O)[C@@H]1c1ccc(F)cc1,?,6%,?,0%,-10%,-8%
COC1=C[C@H]2[C@H]3Cc4ccc(OC)c(O)c4[C@@]2(CCN3C)CC1=O,/,/,-6%,/,/,/
O=C1Nc2ccccc2C2(CCN(CCc3ccc(C(F)(F)F)cc3)CC2)O1,2%,/,-13%,/,/,/
CCCCCC1C(=O)O[C@H](C)[C@@H](NC(=O)c2cccc(NC=O)c2O)C(=O)OC(C)C1OC(=O)CC(C)C (stereo not given in full),-3%,/,17%,/,/,/
C/C(=N\NC(=S)Nc1ccccc1)c1c(O)n(C)c(=O)n(C)c1=O,?,-4%,28µM*,-8%,?,21µM*
COc1ccc(NC(=O)N2CCC3(CC2)CCN(C(=O)Oc2ccccc2)CC3)cc1,6%,/,12%,/,/,/
Cc1cc(C)cc(N2C(=O)/C(=C\c3ccc(N4CCN(C)CC4)o3)C(=O)NC2=S)c1,-3%,-9%,-1%,?,?,119%
O=C(O)c1cc[c]([Hg][Cl])cc1,10µM*,7%,/,12%[57.1 µM],0.35µM*,0.24µM*
Cn1c(O)c(C(=Nc2ccccc2)SCc2ccccc2Cl)c(=O)n(C)c1=O,-1%,3%,40µM*,11%[57.1 µM],0%[57.1 µM],-10%
Cc1ccc2nc(C)n(-c3ccc(F)cc3)c(=O)c2c1,-17%,9%,-10%,1%[57.1 µM],19%[57.1 µM],21µM*
O=[N+]([O-])c1ccc(C(=Nc2ccccc2)N2CC2)cc1,-8%,9%,/,-5%,-5%,4%
C=CCN1C(=O)NC(=O)/C(=C/c2cc3c4c(c2)CCCN4CCC3)C1=O,46%,-1%,?,-7%,45µM*,?
c1ccc2c(c1)OC[C@@H](C1=NCCN1)O2,-7%,/,2%,/,/,/
N#CC(C#N)=Cc1ccc(O)cc1,50µM*,/,22µM*!,/,/,/
Cc1cccn2c(=O)c3c(nc12)N1CCC(Cc2ccccc2)CC1C1(C3)C(=O)N(C)C(=O)N(C)C1=O (stereo not given),16%,-10%,32µM*,28%,27%,2%
CC[C@H](C)/C=C(C)/C=C/C1=CC2=C(Cl)C(=O)[C@](C)(OC(C)=O)C(=O)C2=CO1,?,26%,/,-2%,50µM*,1.1µM*
COc1ccc(N2CC(C(=O)NCc3ccco3)CC2=O)cc1 (stereo not given),16%,8%,?,5%,10%,-14%

# Bioassay records deposited in PubChem by National Center for Advancing Translational Sciences (NCATS).
